The whole screen tested about 220,000 compounds, of which about 530 (0.24%) were called active. Only a selection was taken, and actives are over-represented in it overall. Results with a measured potency or affinity are listed apart. Values without a mark were called inactive. Cut-off read from the data, not from the text of the source: active = inhibition above about 13%; inconclusive = no clear call, values can overlap the other calls; inactive = below that.
Biological target: Bifunctional protein GlmU (Mycobacterium tuberculosis (strain ATCC 25618 / H37Rv)) (UniProt P9WMN3)
Sequence (P9WMN3 whole entry, looked up): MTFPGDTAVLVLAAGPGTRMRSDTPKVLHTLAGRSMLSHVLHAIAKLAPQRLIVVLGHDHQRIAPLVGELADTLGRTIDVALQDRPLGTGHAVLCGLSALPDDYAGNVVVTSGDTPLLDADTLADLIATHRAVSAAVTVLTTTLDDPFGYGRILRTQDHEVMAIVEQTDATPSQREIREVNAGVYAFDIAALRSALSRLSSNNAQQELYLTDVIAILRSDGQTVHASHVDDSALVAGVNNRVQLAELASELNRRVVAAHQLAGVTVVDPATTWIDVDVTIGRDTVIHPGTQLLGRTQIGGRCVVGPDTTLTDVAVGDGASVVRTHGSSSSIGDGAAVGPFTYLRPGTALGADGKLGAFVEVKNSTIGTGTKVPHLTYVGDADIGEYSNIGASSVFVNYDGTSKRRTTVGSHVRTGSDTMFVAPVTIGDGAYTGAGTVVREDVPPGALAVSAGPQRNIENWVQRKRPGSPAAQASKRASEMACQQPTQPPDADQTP
Experiment: inhibition of mycobacterial GlmU enzyme – biochemical, glucosamine-1-phosphate acetyltransferase (AID 1376);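 note: 0% = complete reaction with vehicle and 100% = reaction without substrate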
Conditions: M. tuberculosis GlmU acetyltransferase enzyme assay; hits give high values;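 tested at 30 µM in the primary screen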

| SMILES | inhibition |
| --- | --- |
| Cc1ccc(NC(=O)COC(=O)Cn2cnc3ccccc32)c([N+](=O)[O-])c1 | -0.59% |
| O=C(O)C1CCCCC1C(=O)Nc1ccccc1F (stereo unspecified) | 13.6% (active) |
| O=C(COC(=O)c1ccc(Cl)c([N+](=O)[O-])c1)Nc1ccccc1OC(F)F | 0.84% |
| COC(C[C@@H]1O[C@@H]1C(=O)[C@H](C)OCc1ccccc1)OC | -0.47% |
| Cc1ccc(-n2c(C)nc3c(cnn3-c3ccc(F)cc3)c2=O)cc1C | -3.89% |
| COc1cc(/C=C2\SC(c3ccc(C)cc3)=NC2=O)ccc1O | 7.11% |
| CCNCCNc1ccc(Cl)cc1[N+](=O)[O-] | 0.23% |
| O=C(O)c1ccccc1C(=O)Nc1ccc(Oc2ccccc2)cc1 | 0.7% |
| CCc1cccc(NC(=O)CCS(=O)(=O)c2cccc3nonc23)c1 | 0.23% |
| O=C(N/N=C/c1ccc(-c2ccc([N+](=O)[O-])cc2)o1)c1cccnc1 | 7.58% |
| CC(=O)c1ccc(S(=O)(=O)N2CCN(C(=O)/C=C/c3ccc4ccccc4n3)CC2)cc1 | 14.1% (active) |
| COc1ccc(NCC(=O)Nc2ccccc2C#N)cc1Cl | 16.5% (active) |
| COc1ccc(N2C(=O)CC(N(C)CCc3ccc(OC)c(OC)c3)C2=O)cc1 (stereo unspecified) | -4.91% |
| S=c1[nH]nc(COc2cccc(Cl)c2)n1Cc1ccccc1 | 2.34% |
| CNC(=S)N/N=C/c1ccc(-c2cccc(C(=O)O)c2)o1 | 6.34% |
| Cc1c(C(=O)O)cccc1-n1c(C)cc(/C=N/Nc2ccc([N+](=O)[O-])cn2)c1C | 3.53% |
| O=C(CSCc1ccccc1F)NCc1ccc(F)cc1 | -1.92% |
| Cc1ccc(-n2c(C)nc3c(cnn3-c3ccc(C)c(C)c3)c2=O)cc1C | 6.8% |
| Cc1ccc(OCC(=O)N/N=C\c2ccc(C)o2)c(C)c1 | 1.64% |
| N#Cc1nc(Cc2cccc3ccccc23)oc1N1CCC(C(N)=O)CC1 | 1.98% |
| COc1ccc(OCc2ccc(C(=O)O)cc2)cc1 | -5.61% |

| SMILES | inhibition |
| --- | --- |
| CN(C)c1cc(Nc2ccc(O)cc2)c([N+](=O)[O-])c2nonc12 | 0.57% |
| Cn1cnc([N+](=O)[O-])c1Cl | 2.48% |
| CC(C)C1Nc2ccc(C(=O)O)cc2C2C=CCC21 (stereo unspecified) | 5.77% |
| Cc1cc(C)n2nc(CC(=O)NCc3ccc(F)cc3)nc2n1 | 3.44% |
| CCOc1ccccc1/C=N/NC(=O)CNC(=O)c1ccc(S(=O)(=O)N2CCOCC2)cc1 | 0.48% |
| O=C(O[C@@H]1OC2COC(=O)c3cc(O)c(O)c(O)c3-c3c(cc(O)c(O)c3O)C(=O)O[C@@H]([C@H]1O)[C@@H]2O)c1cc(O)c(O)c(O)c1 | 30.4% |
| Cc1ccccc1Nc1nc(N)nc(COC(=O)c2ccccc2)n1 | 6.9% |
| COc1ccc(CCn2c(-c3cc([N+](=O)[O-])cc([N+](=O)[O-])c3)nc3nc4ccccc4nc32)cc1OC | 1.37% |
| Cc1ccccc1CN1[C@@H](Cc2ccccc2)COCCS1(=O)=O | -3.47% |
| COc1ccc(CN2C(=O)NC(=O)/C(=C/c3ccc([N+](=O)[O-])s3)C2=O)cc1 | 6.92% |
| Cn1c2ccccc2c2cc(C(=O)N3CCOCC3)sc21 | 5.13% |
| Clc1ccc(N=c2ssnc2Cl)cc1 | 19.9% (active) |
| CN(C)c1ccc(C=C(c2nnnn2-c2ccccc2)c2nnnn2-c2ccccc2)cc1 | -2.49% |
| CCn1cnc2c1c(=O)n(CC(=O)Nc1ccc3c(c1)OC(F)(F)O3)c(=O)n2Cc1ccccc1 | -4.42% |
| O=C(O)c1ccc(-n2cccc2/C=C2/NC(=O)N(c3ccccc3)C2=O)cc1 | 14.4% (active) |
| C=CCN(CC=C)C(=O)Nc1cc(Cl)ccc1OC | 6.87% |
| CCOC(=O)c1c(NC(=O)CN2CCCCC2)sc(CN(C)C)c1-c1ccccc1 | -2.86% |
| Cc1cccc(C)c1NS(=O)(=O)c1ccc2c(c1)NC(=O)CO2 | 7.49% |
| O=C1CC(N2CCN(Cc3ccc(Cl)cc3)CC2)C(=O)N1CCc1ccccc1 (stereo unspecified) | -4.79% |
| COCCNc1nc(SCc2ccccc2)nc2sc3c(c12)CCC3 | -0.26% |
| COC(=O)CCSC(=S)N1CCOCC1 | -0.58% |

| SMILES | inhibition |
| --- | --- |
| CSc1nsc(/C=C/Nc2ccc(C(=O)O)cc2)c1C#N | -2.44% |
| O=C1CSC(=Nc2cccc(Cl)c2Cl)N1Cc1cccnc1 | 1.06% |
| CNC(=O)c1nnsc1S(=O)(=O)c1ccc(Cl)cc1 | 11.5% |
| Cc1ccc(C(C)C)c(OCC(=O)c2c(O)c3ccccc3oc2=O)c1 | 4.14% |
| COc1ccc(NCN2C(=O)CCC2=O)cc1 | 13.4% (active) |
| O=C(O)C1C2C=CC(C3CC23)C1C(=O)O (stereo unspecified) | 1.12% |
| COc1ccc(NC(=O)c2cc3nc(-c4ccccc4)cc(-c4ccccc4)n3n2)c(OC)c1 | 20.8% (active) |
| COC(=O)C1(CO)NC(c2cccs2)C2C(=O)N(c3ccccc3)C(=O)C21 (stereo unspecified) | -2.08% |
| O=C1N=c2ccc(Br)cc2=C1c1sc(=S)n(NS(=O)(=O)c2ccccc2)c1O | 13.8% (active) |
| O=C(COC(=O)C12CC3CC(CC(C3)C1)C2)NCCc1ccccc1 | 5.26% |
| CCCCNC(=O)CNC(=S)N(Cc1ccccc1)Cc1cccs1 | 4.12% |
| O=C(Nc1ccc(F)cc1)c1ccc2nsnc2c1 | -5.81% |
| Cc1cccc(NC(=S)NNC(=O)c2csc3c2CCCC3)c1 | 13% (active) |
| CCN(c1ccc(NS(=O)(=O)c2cc(Cl)ccc2Cl)cc1)C(C)C | -7.63% |
| O=C(Nc1ccc(O)cc1C(=O)O)c1ccc2c(c1)C(=O)N(Cc1ccco1)C2=O | 4.38% |
| COC(=O)c1cc(Cl)nc2ccccc12 | 5.71% |
| O=C1NC(=O)/C(=C\c2ccc(O)cc2O)S1 | 12.9% (active) |
| O=[N+]([O-])c1ccc2[nH]nc(-c3ccccc3)c2c1 | 4.82% |
| COc1cc(O)c(C(CCN2CCCC2)c2cc(OC)c(OC)c(OC)c2)c(OC)c1 (stereo unspecified) | 1.11% |

Source: PubChem BioAssay AID1376 (SRMLSC, 2008)
